High-throughput results from PubChem.
A selection: hits, their analogues and other compounds. The true share with any hit is near 5.4%.
AHR act – AHR activators, primary screen, cell-based, luminescence, luciferase reporter, human. Aryl hydrocarbon receptor (Homo sapiens), P35869. AHR-responsive luciferase reporter cells. activation, % at 5 µM. hit rate 2.5% among 320,000. AID 2796, 2010; in the data active = activation above about 47%;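 also: 0% = vehicle wells and 100% = reference agonist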
HSF1 inh – HSF1 inhibitors in luciferase reporter cells, primary screen, cell-based, NIH3T3, luminescence. NIH3T3-HGL HSE-luciferase, MG132-induced, luminescence 8 h; active compounds read low. activity change, negative = inhibition, % at 7.5 µM (by protocol). hit rate 0.77% among 300,000;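 active = more than half of replicate wells show activity change below -50%, luminescence cut by over half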;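 also: luciferase reports HSF-1 transcriptional activity via heat shock element; 0% = median of DMSO wells and -100% = zero luminescence signal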
NR0B1 inh – DAX1 (NR0B1) inhibitors, primary screen, cell-based, HEK293, Gal4-DAX1, luciferase luminescence; HEK293 Gal4-DAX1 luciferase reporter; Nuclear receptor subfamily 0 group B member 1 (Homo sapiens), P51843; inhibition, % at 6.75 µM; hit rate 0.99% among 340,000; AID 504766, 2011;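 active = inhibition above the mean over all tested compounds plus 3 SD, cut at about 4.2% in these data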;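 also: 0% = DAX1-transfected cells with DMSO and 100% = empty-vector control cells with DMSO; inhibition shows as a rise in luminescence from relieved DAX1 repression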
HSF1 activator – HSF-1 activators, primary screen, NIH3T3-HGL cells, MG132 stress, luminescence, single point | NIH3T3-HGL HSF-1 luciferase reporter, 8 h; 100% = twice DMSO control signal | hit rate 1.7% among 300,000 | activation, % at 9 µM;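 active = mean replicate activation of at least 50% with a set share of replicates each reaching 50%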;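 also: 0% = median of the neutral control wells and 100% = twice that signal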
FXN GAA850 act – FXN promoter activators, primary screen, cell-based, luciferase luminescence, HEK293 lucGAA850 | HEK293 lucGAA850 FXN promoter luciferase reporter, 24 h; percent of 10 µM SAHA response | activation, % at 6 µM | hit rate 0.56% among 360,000 | AID 540364, 2011;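 active = activation above the average of all compounds screened plus 3 SD, cutoff fixed separately per campaign, cut at about 7.5% in these data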;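 also: 0% = DMSO wells and 100% = 10 µM SAHA wells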
AHR act cf – AHR activators, confirmation, cell-based, luminescence, luciferase reporter, human. shares compounds with AHR act. human cells, AHR-responsive luciferase reporter. activation, % at 9 µM. hit rate 87% among 2,300. AID 2845, 2010; in the data active = activation above about 49%;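 also: HepG2 hepatoma cells carrying a DRE-driven firefly luciferase reporter; 0% = vehicle wells and 100% = reference agonist wells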
PXR act counter – human PXR activators, counter-screen for AHR activator project, cell-based, luciferase luminescence; cell-based PXR reporter; hit rate 88% among 2,300; activation, % at 11.6 µM; shares compounds with AHR act; in the data active = activation above about 11%;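 also: human hepatoma DPX-2 cells expressing full-length human PXR; 0% = DMSO and 100% = reference agonist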
Target sequence (O75469 whole entry, looked up): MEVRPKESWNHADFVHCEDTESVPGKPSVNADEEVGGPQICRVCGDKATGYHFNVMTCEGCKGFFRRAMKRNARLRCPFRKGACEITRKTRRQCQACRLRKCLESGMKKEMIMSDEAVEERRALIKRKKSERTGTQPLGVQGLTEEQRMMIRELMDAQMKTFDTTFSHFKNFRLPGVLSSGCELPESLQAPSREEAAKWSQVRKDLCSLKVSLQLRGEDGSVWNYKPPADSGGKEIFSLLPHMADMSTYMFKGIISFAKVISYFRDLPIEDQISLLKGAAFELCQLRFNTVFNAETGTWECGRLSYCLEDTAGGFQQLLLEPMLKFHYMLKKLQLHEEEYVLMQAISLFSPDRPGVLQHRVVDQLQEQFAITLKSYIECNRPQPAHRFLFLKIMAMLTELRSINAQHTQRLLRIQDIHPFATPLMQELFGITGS
Numbers without * were called inactive; . = no result given.

SMILES | AHR act | HSF1 inh | NR0B1 inh | HSF1 activator | FXN GAA850 act | AHR act cf | PXR act counter
O=C(Nc1ccc2c(c1)OCCO2)c1ccccc1F | -1 | 0 | -2 | 21 | 1 | . | .
O=C(Nc1nc2c(Br)cccc2s1)C1CC1 | 132* | 6 | -1 | 4 | -1 | 97* | 18*
COC(=O)Nc1nn(-c2ccc(Cl)cc2)c(=O)c(C#N)c1C | 96* | -7 | -1 | -13 | 1 | 29 | 14*
COc1cc(CC(=O)OCC(=O)N2C(C)CCCC2C)cc(OC)c1OC (stereo unspecified) | 1 | -8 | 0 | 9 | -2 | . | .
Cc1cc(C)cc(Nc2nc3c([nH]2)c(=O)n(C)c(=O)n3C)c1 | 95* | -3 | 0 | -7 | -1 | 38 | 27*
CC/C(O)=C1\C(=O)CC(c2ccccc2)CC1=NC(C)C (stereo unspecified) | 123* | -5 | 0 | -21 | 1 | 3 | 128*
CCOc1cc2nc(-c3ccc(OC)c(OC)c3)nc(NCCCN3CCOCC3)c2cc1OC | 101* | 3 | 1 | 11 | -3 | 120* | 17*
Cc1cc(C)c(C)c(OCCn2ccnc2)c1 | 90* | -6 | 0 | -10 | -1 | 54* | 14*
O=c1nc(Nc2ccc(Br)cc2)sc2ccc([N+](=O)[O-])cc12 | 96* | -1 | -2 | -4 | 0 | 102* | .
Cc1ccc(-n2c(N)c(C#N)c(-c3ccccc3)c(C#N)c2=O)cc1 | 2 | -5 | 1 | -5 | 0 | . | .
COc1cccc(CN2CC(C(=O)N3CCCC3)CCC2=O)c1 (stereo unspecified) | 0 | -3 | 2 | -11 | 1 | . | .
Cc1cc2nc(-c3ccc(SCC(=O)N4CCN(C(=O)c5ccco5)CC4)nc3)[nH]c2cc1C | 33 | 1 | -2 | 20 | 0 | . | .
Cc1ccc(NC(=O)C2CCN(S(C)(=O)=O)CC2)cc1Cl | 2 | 0 | 0 | 5 | 1 | . | .
CC1Oc2ccccc2OC1C(=O)Nc1nccs1 (stereo unspecified) | 80* | -3 | 1 | 15 | 2 | 105* | 10*
Brc1cccc2sc(N3CCN(c4ccccc4)CC3)nc12 | 91* | 14 | 0 | 30 | 4 | 108* | 18*
O=C(N/N=C/c1sc(=O)[nH]c1-[n+]1ccc2ccccc2c1)c1ccccc1[O-] | 84* | -2 | 1 | 15 | 3 | 71* | 12*
O=C(NCc1ccccn1)c1ccc(NS(=O)(=O)c2cccc(Cl)c2)cc1 | . | -4 | 3 | 10 | 1 | . | .
CC1CCCCC1NCC(=O)NCc1ccc(F)cc1 (stereo unspecified) | 5 | -10 | 0 | 10 | 2 | . | .
Clc1ccc2[nH]c3c(N4CCC5(CC4)OCCO5)ncnc3c2c1 | 99* | -4 | . | -21 | . | 56* | 33*
Cc1csc(-c2coc3cc(O)cc(C)c3c2=O)n1 | 95* | 17 | 3 | 3 | 3 | 126* | 21*
Cc1ccc(NC(=O)COC(=O)C2=COCCO2)cc1 | 0 | 1 | 1 | 4 | 2 | . | .
O=C1CCN(Cc2ccc(O)cc2)CCN1[C@H](CO)c1ccccc1 | 3 | 0 | 1 | -2 | 0 | . | .
CCOc1ccc(S(=O)(=O)N2CC(=O)Nc3ccccc32)cc1 | 0 | -11 | 3 | -28 | -2 | . | .
COc1ccc2sc(-c3ccc(N(C)C)cc3)c(C#CCCO)c2c1 | 109* | . | 0 | . | 5 | 129* | 19*
O=C(Nc1ccccc1Oc1ccccc1)c1ccccc1F | 119* | 1 | 0 | -2 | 1 | 131* | 20*
SMILES | AHR act | HSF1 inh | NR0B1 inh | HSF1 activator | FXN GAA850 act | AHR act cf | PXR act counter
Cc1ccc(NS(=O)(=O)c2cc(C(=O)NCCCN(C)C)ccc2Cl)cc1Cl | . | . | 0 | . | 0 | . | .
O=C(NC(=S)Nc1ccccc1Cl)c1cncc(Br)c1 | 45 | 1 | 2 | 1 | 2 | . | .
COCC(=O)Nc1nnc(-c2cccs2)s1 | 81* | 1 | 2 | -15 | 4 | 94* | .
COc1ccc(Cl)cc1NCCC(O)c1ccc(F)cc1 (stereo unspecified) | 89* | -2 | -1 | 12 | 1 | 21 | 40*
[O-]/[N+](=C/c1cccnc1)c1ccc(Br)cc1 | 93* | 22 | 3 | 35 | 3 | 117* | 18*
COc1ccc(CCNc2cc(C)nc3c(-c4ccccc4)cnn23)cc1OC | 8 | 1 | -2 | 0 | -4 | . | .
COc1ccc2nc(C)cc(N/N=C/c3ccc(F)cc3)c2c1 | 80* | 12 | 0 | -7 | -14 | 69* | .
O=C(N/N=C/c1cccc([N+](=O)[O-])c1)c1cc[n+](CCO)cc1 | 9 | 2 | -2 | 39 | 1 | . | .
COc1ccc(-c2csc(CCn3nc(C)cc3C)n2)cc1 | -9 | 5 | 0 | 7 | 4 | . | .
CCCS(=O)(=O)Nc1c(OC)ccc2c1c(C(=O)OCC)c(C)n2C | 85* | -8 | 0 | 14 | 0 | 74* | 119*
COc1ccc(COn2nnc3ccc(S(=O)(=O)N4CCOCC4)cc32)cc1F | 2 | 5 | 0 | 13 | 0 | . | .
O=C(Nc1nccs1)c1cc2c(s1)-c1ccccc1OC2 | 150* | 23 | 2 | 38 | 3 | 115* | 20*
COc1ccc(-c2csc(-c3cccs3)n2)c(OC)c1 | 80* | 24 | 4 | 61* | 5 | 119* | 39*
O=c1[nH]c2ccccc2nc1-c1ccccc1 | 101* | 0 | 0 | 3 | 5 | 84* | 11*
O=Nc1c(-c2c(O)[nH]c3cc(Br)ccc23)[nH]c2ccccc12 | 133* | 14 | 0 | 18 | 5 | 148* | 22*
CCC(C)C(=O)Nc1nnc(-c2cccs2)s1 (stereo unspecified) | 84* | . | 1 | . | 5 | 81* | 48*
CCOc1ccc2oc(C(=O)Nc3ccc(N4CCOCC4)cc3)c(C)c2c1 | -7 | 1 | -2 | 16 | -2 | . | .
CCc1ccc(/C(C)=N/NC(=O)c2c[nH]c3ccccc23)s1 | 141* | 9 | 0 | -3 | 2 | 115* | 59*
Cc1nc(-c2ccc(C(F)(F)F)cc2)sc1C(=O)NN | 86* | -10 | 1 | -12 | 3 | 10 | 14*
COc1cccc(-c2c(NC(=O)c3ccco3)oc3ccc(Cl)cc3c2=O)c1 | 104* | -3 | 0 | -1 | 0 | 84* | 57*
Cc1cc(N2CCN(c3ccccc3)CC2)nc2ccccc12 | 125* | 10 | 1 | 18 | 2 | 106* | 20*
CCCn1c(=O)[nH]c(=O)c2c1nc(-c1ccc(OC)c(Br)c1)n2CCOC | 8 | -4 | 0 | 17 | 1 | . | .
